Test results published in PubChem BioAssay AID1159580 (chemical genetic matrix, 2015).
Hit rate of the full screen: of about 5,500 compounds, about 2,000 (36%) were called active. Inconclusive results (about 18%) are left out. No stated cut-off is given here; in the data, active means normalized growth mostly below about 0.91 (no sharp cut-off); inconclusive means no clear call, values can overlap the other calls; inactive means mostly above about 0.92. The list shows a part of the results.

Assay: chemical genetic growth profiling, strain panel (AID 1159580);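 further: tested at 20 µM; growth read once vehicle control cultures reached saturation at 30 °C; 1 = growth at the plate median or of vehicle wells; lower values mean less growth of the strain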
Details: growth OD

Measured: normalized growth

CN1C(CC(=O)c2ccccc2)CCCC1CC(O)c1ccccc1 (configuration not stated)
inactive: S. cerevisiae deletion strains, locus YJR075W, strain HOC1, active compounds read low 0.998 | S. cerevisiae deletion strains, locus YKL009W, strain mrt4, active compounds read low 0.994 | S. cerevisiae deletion strains, locus YKL068W, active compounds read low 0.994 | S. cerevisiae deletion strains, locus YKL085W, strain MDH1 (second series), active compounds read low 0.989 | S. cerevisiae deletion strains, locus YKL085W, strain MDH1, active compounds read low 0.989 | S. cerevisiae deletion strains, locus YKL160W, strain elf1, active compounds read low 1 | S. cerevisiae deletion strains, locus YKL190W, strain CNB1, active compounds read low 1.01 | S. cerevisiae deletion strains, locus YKR001C, strain vps1, active compounds read low 1 | S. cerevisiae deletion strains, locus YKR026C, strain gcn3, active compounds read low 0.977 | S. cerevisiae deletion strains, locus YKR091W, strain srl3, active compounds read low 0.975 | S. cerevisiae deletion strains, locus YLL001W, strain dnm1, active compounds read low 0.967 | S. cerevisiae deletion strains, locus YLL026W, active compounds read low 0.98 | S. cerevisiae deletion strains, locus YLL041C, strain sdh2, active compounds read low 0.982 | S. cerevisiae deletion strains, locus YLR027C, strain aat2, active compounds read low 0.965 | S. cerevisiae deletion strains, locus YLR039C, strain RIC1, active compounds read low 1.04 | S. cerevisiae deletion strains, locus YLR058C, strain SHM2, active compounds read low 1.01 | S. cerevisiae deletion strains, locus YLR102C, strain apc9, active compounds read low 0.983 | S. cerevisiae deletion strains, locus YLR113W, strain HOG1, active compounds read low 0.984 | S. cerevisiae deletion strains, locus YLR221C, strain rsa3, active compounds read low 0.99 | S. cerevisiae deletion strains, locus YLR258W, strain gsy2, active compounds read low 0.983 | S. cerevisiae deletion strains, locus YLR262C, strain YPT6 (second series), active compounds read low 0.909 | S. cerevisiae deletion strains, locus YLR262C, strain YPT6, active compounds read low 1.06 | S. cerevisiae deletion strains, locus YLR268W, strain sec22, active compounds read low 0.928 | S. cerevisiae deletion strains, locus YLR320W, strain mms22, active compounds read low 0.979 | S. cerevisiae deletion strains, locus YLR330W, strain CHS5, active compounds read low 1 | S. cerevisiae deletion strains, locus YLR342W, strain FKS1 (second series), active compounds read low 1.03 | S. cerevisiae deletion strains, locus YLR342W, strain FKS1, active compounds read low 0.966 | S. cerevisiae deletion strains, locus YLR357W, strain rsc2, active compounds read low 0.967 | S. cerevisiae deletion strains, locus YLR370C, strain arc18, active compounds read low 0.962 | S. cerevisiae deletion strains, locus YLR371W, strain rom2, active compounds read low 0.984 | S. cerevisiae deletion strains, locus YLR384C, strain iki3, active compounds read low 0.974 | S. cerevisiae deletion strains, locus YLR418C, strain cdc73, active compounds read low 0.957 | S. cerevisiae deletion strains, locus YML016C, strain PPZ1, active compounds read low 1.01 | S. cerevisiae deletion strains, locus YML032C, strain rad52, active compounds read low 0.973 | S. cerevisiae deletion strains, locus YML120C, strain ndi1, active compounds read low 0.977 | S. cerevisiae deletion strains, locus YML124C, strain tub3, active compounds read low 0.988 | S. cerevisiae deletion strains, locus YMR058W, strain fet3, active compounds read low 0.969 | S. cerevisiae deletion strains, locus YMR078C, strain ctf18, active compounds read low 0.991 | S. cerevisiae deletion strains, locus YMR125W, strain sto1, active compounds read low 0.951 | S. cerevisiae deletion strains, locus YMR129W, active compounds read low 0.976 | S. cerevisiae deletion strains, locus YMR205C, strain PFK2, active compounds read low 0.971 | S. cerevisiae deletion strains, locus YMR223W, strain ubp8, active compounds read low 0.993 | S. cerevisiae deletion strains, locus YMR231W, strain pep5, active compounds read low 0.987 | S. cerevisiae deletion strains, locus YMR263W, strain SAP30, active compounds read low 1.01 | S. cerevisiae deletion strains, locus YMR307W, strain GAS1, active compounds read low 1.08 | S. cerevisiae deletion strains, locus YNL067W, strain RPL9B, active compounds read low 0.986 | S. cerevisiae deletion strains, locus YNL071W, strain lat1, active compounds read low 0.975 | S. cerevisiae deletion strains, locus YNL128W, strain TEP1, active compounds read low 1.01 | S. cerevisiae deletion strains, locus YNL153C, strain GIM3, active compounds read low 0.988 | S. cerevisiae deletion strains, locus YNL183C, strain NPR1, active compounds read low 0.924 | S. cerevisiae deletion strains, locus YNL209W, strain ssb2, active compounds read low 0.981 | S. cerevisiae deletion strains, locus YNL233W, strain BNI4, active compounds read low 0.994 | S. cerevisiae deletion strains, locus YNL248C, strain rpa49, active compounds read low 1.01 | S. cerevisiae deletion strains, locus YNL250W, strain rad50, active compounds read low 0.981 | S. cerevisiae deletion strains, locus YNL271C, strain bni1, active compounds read low 0.984 | S. cerevisiae deletion strains, locus YNL298W, strain CLA4, active compounds read low 0.98 | S. cerevisiae deletion strains, locus YNL307C, strain MCK1, active compounds read low 0.992 | S. cerevisiae deletion strains, locus YNL322C, strain KRE1 (second series), active compounds read low 0.985 | S. cerevisiae deletion strains, locus YNL322C, strain KRE1, active compounds read low 1.01 | S. cerevisiae deletion strains, locus YNR049C, strain mso1, active compounds read low 0.973 | S. cerevisiae deletion strains, locus YNR052C, strain pop2, active compounds read low 0.99 | S. cerevisiae deletion strains, locus YOL006C, strain TOP1, active compounds read low 0.939 | S. cerevisiae deletion strains, locus YOL012C, strain htz1 0.951 | S. cerevisiae deletion strains, locus YOL147C, strain pex11, active compounds read low 0.991 | S. cerevisiae deletion strains, locus YOR001W, strain rrp6, active compounds read low 0.997 | S. cerevisiae deletion strains, locus YOR061W, strain CKA2, active compounds read low 1.02 | S. cerevisiae deletion strains, locus YOR069W, strain VPS5, active compounds read low 1.01 | S. cerevisiae deletion strains, locus YOR070C, strain gyp1, active compounds read low 0.971 | S. cerevisiae deletion strains, locus YOR080W, strain dia2, active compounds read low 0.988 | S. cerevisiae deletion strains, locus YOR083W, strain WHI5, active compounds read low 1.01 | S. cerevisiae deletion strains, locus YOR106W, strain vam3, active compounds read low 1 | S. cerevisiae deletion strains, locus YOR136W, strain idh2, active compounds read low 0.993 | S. cerevisiae deletion strains, locus YOR144C, strain elg1, active compounds read low 0.993 | S. cerevisiae deletion strains, locus YOR184W, strain ser1, active compounds read low 0.988 | S. cerevisiae deletion strains, locus YOR231W, strain MKK1, active compounds read low 0.978 | S. cerevisiae deletion strains, locus YOR265W, strain rbl2, active compounds read low 0.973 | S. cerevisiae deletion strains, locus YOR270C, strain vph1, active compounds read low 0.917 | S. cerevisiae deletion strains, locus YOR290C, strain snf2, active compounds read low 0.951 | S. cerevisiae deletion strains, locus YOR316C, strain cot1, active compounds read low 0.99 | S. cerevisiae deletion strains, locus YPL051W, strain arl3, active compounds read low 0.998 | S. cerevisiae deletion strains, locus YPL055C, strain LGE1, active compounds read low 1.01 | S. cerevisiae deletion strains, locus YPL078C, strain atp4, active compounds read low 0.991 | S. cerevisiae deletion strains, locus YPL106C, strain sse1, active compounds read low 0.954 | S. cerevisiae deletion strains, locus YPL240C, strain hsp82, active compounds read low 0.998 | S. cerevisiae deletion strains, locus YPL241C, strain CIN2, active compounds read low 1.01 | S. cerevisiae deletion strains, locus YPL256C, strain CLN2, active compounds read low 0.938 | S. cerevisiae deletion strains, locus YPR119W, strain clb2, active compounds read low 0.992 | S. cerevisiae deletion strains, locus YPR141C, strain kar3, active compounds read low 0.992 | S. cerevisiae deletion strains, locus YPR163C, strain tif3, active compounds read low 0.981 | S. cerevisiae deletion strains, locus YPR167C, strain met16, active compounds read low 0.997 | S. cerevisiae deletion strains, strain wtn01, active compounds read low 0.954 | S. cerevisiae strains, strain wild type, active compounds read low 1.01
